This is a sample that favours compounds with a hit; in the whole collection about 12% have one here.
JMJD2A Tudor inh – qHTS Assay for Inhibitors of JMJD2A-Tudor Domain. AlphaScreen JMJD2A-Tudor / H3K4me3 peptide binding. Potency, µM (doses to about 114 µM), most hits filed as inhibitors. actives 4.4% (n = 390,000); further: nearly all actives have a fitted effect of over 50% in size
L3MBTL1 inh – qHTS Assay for the Inhibitors of L3MBTL1. AlphaScreen L3MBTL1–H3K9me1 peptide binding. actives 0.66% (n = 230,000). AID 485360, 2010. Potency, µM (titrated, usually from 57.1 µM), usual class: inhibitors; further: nearly all actives have a fitted effect of over 60% in size
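Read-out is AlphaScreen signal from streptavidin donor and nickel chelate acceptor beads (10 ug/mL final each) bridging L3MBTL1 (50 nM) and biotinylated K9-monomethylated H3(1-15) peptide (75 nM), after 30 min compound exposure at room temperature.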
BAZ2B block – qHTS Assay for Inhibitors of BAZ2B; AID 504333, 2011; Potency, µM (doses to about 114 µM), hits mostly inhibitors; Bromodomain adjacent to zinc finger domain protein 2B (Homo sapiens), Q9UIF8; actives 4.4% (n = 360,000); AlphaScreen BAZ2B-H3K14Ac peptide displacement; further: nearly all actives have a fitted effect of over 60% in size
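Inhibition is scored as reduced AlphaScreen emission. The BAZ2B/b-H3(5-23)K14Ac complex (50 nM each) in PBS pH 7.4, 0.01% Tween-20 meets compound (up to 110 uM) for 30 min at RT before bead addition.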
Sfp inh – qHTS Assay for Inhibitors of Bacillus subtilis Sfp phosphopantetheinyl transferase (PPTase). 4'-phosphopantetheinyl transferase ffp (Bacillus subtilis), Q9F4F7. Biochemical Sfp PPTase activity, qHTS. actives 3.5% (n = 310,000). Potency, µM, usual class: inhibitors;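 further: the enzyme is Sfp with the accession as filed and its product quenches rhodamine fluorescence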
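With Hepes-Na pH 7.6 buffer containing 10 mM MgCl2, Sfp (15 nM) modified BHQ-2-YbbR (12.5 uM) using rhodamine-CoA (5 uM). Two reads 30 minutes apart at 525/598 nm yielded each well's rate.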
HP1b binding inh – HTS for Inhibitors of HP1-beta Chromodomain Interactions with Methylated Histone Tails; AlphaScreen HP1-beta / biotin-H3K9me3 peptide binding; Potency, µM (doses to about 114 µM), hits mostly inhibitors; actives 0.56% (n = 390,000); AID 540317, 2011; further: nearly all actives have a fitted effect of over 70% in size
Target sequence (P83916 whole entry, looked up): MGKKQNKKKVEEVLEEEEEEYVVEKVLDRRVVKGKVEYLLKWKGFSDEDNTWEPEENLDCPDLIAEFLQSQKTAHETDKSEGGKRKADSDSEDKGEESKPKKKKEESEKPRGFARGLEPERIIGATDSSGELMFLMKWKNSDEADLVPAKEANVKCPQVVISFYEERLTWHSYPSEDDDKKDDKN
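Compound inhibition of the preformed complex between 50 nM HP1-beta and 50 nM biotinylated H3K9me3 peptide was read by AlphaScreen. Buffer was PBS pH 7.4 with 0.01% Tween-20. Incubations ran 30 min at room temperature, with 10 ug/mL donor/acceptor beads.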
G9a inh – qHTS Assay for Inhibitors of Histone Lysine Methyltransferase G9a. Histone-lysine N-methyltransferase EHMT2 (Homo sapiens), Q96KQ7. G9a H3K9 monomethylation, AlphaScreen, 2 h. Potency, µM (highest dose often 102 µM), usual class: inhibitors. actives 8.8% (n = 350,000); further: nearly all actives have a fitted effect of over 75% in size
Target sequence (Q96KQ7 913-1193 limits assumed): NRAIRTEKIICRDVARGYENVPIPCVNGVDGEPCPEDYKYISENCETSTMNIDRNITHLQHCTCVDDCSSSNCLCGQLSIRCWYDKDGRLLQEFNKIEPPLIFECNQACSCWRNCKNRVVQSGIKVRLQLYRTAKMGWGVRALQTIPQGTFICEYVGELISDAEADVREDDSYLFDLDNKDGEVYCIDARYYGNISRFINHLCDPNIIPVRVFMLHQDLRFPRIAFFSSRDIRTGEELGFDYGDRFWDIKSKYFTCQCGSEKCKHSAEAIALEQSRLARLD
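Signal arises when biotinylated H3K9 peptide, once monomethylated, bridges streptavidin donor and antibody-captured acceptor beads. Enzyme at 20 nM was preincubated 15 min with test compounds; peptide 500 nM and SAM 20 uM then reacted for 2 h.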
Each line names hits and unclear results; the compound was inactive in the other large screens; ! = repeats disagree. The call rests on the fitted dose curve; in most records, active means well fitted curve in the direction sought with a large enough effect; inconclusive means small, poorly fitted or top-dose-only effect, or another doubt; inactive means no such curve, though single readings can be large; an effect the other way counts as inactive or inconclusive.

CC(=O)OC(C[N+]1(C)CCCCCC1)c1ccccc1 (stereo unspecified)	none (no result: L3MBTL1 inh)
COc1ccc(NS(=O)(=O)c2ccc(-c3cnc(C4CC4)o3)cc2)cc1Cl	none (no result: L3MBTL1 inh, Sfp inh)
O=[N+]([O-])c1ccc(Cl)c(/C=N/n2c(-c3cccnc3)n[nH]c2=S)c1	G9a inh 5.6µM (no result: JMJD2A Tudor inh, HP1b binding inh)
O=C(NCCCN1CCCC1=O)c1ccc2c(c1)NC(=O)C(N1CCOCC1)S2 (stereo unspecified)	Sfp inh 70.8µM
CCSc1nn(CC(=O)Nc2cccc(CC)c2)c(N)c1S(=O)(=O)c1ccccc1	BAZ2B block inconclusive (no result: L3MBTL1 inh, Sfp inh)
CCOC(=O)c1ccc(COC(=O)c2ccc3c(c2)-c2ccccc2C3=O)cc1	none
CCNC(=S)NNC(=O)CSc1nc2ccccc2n1C	JMJD2A Tudor inh 89µM (no result: G9a inh)
CCN(CC)CCCn1c(-c2ccccc2)nc2c(N3CCOCC3)nc(C)nc21	none (no result: JMJD2A Tudor inh, L3MBTL1 inh, BAZ2B block, HP1b binding inh, G9a inh)
O=C(NCc1ccccc1Br)c1cnc2sc(N3CCCCCC3)nn2c1=O	none (no result: L3MBTL1 inh, Sfp inh)
COc1ccc(C(=O)Nc2ccccc2C(=O)OCc2cc(=O)n3nc(C4CC4)sc3n2)cc1	none (no result: L3MBTL1 inh, Sfp inh)
CN(c1ccccc1)S(=O)(=O)c1ccc(NC(=O)c2cc(=O)c3ccccc3o2)cc1	none (no result: L3MBTL1 inh, Sfp inh)
Oc1sc(C=Nc2ccc(F)cc2)c2ccccc12	Sfp inh 14.1µM, G9a inh inconclusive
CCOC(=O)Cc1nnc(NC(=O)C(CC)Sc2nc(C)cc(=O)[nH]2)s1 (stereo unspecified)	JMJD2A Tudor inh inconclusive, G9a inh 70.8µM
O=[N+]([O-])c1cc(/C=N/n2c(-c3ccncc3)n[nH]c2=S)ccc1Cl	JMJD2A Tudor inh inconclusive, BAZ2B block inconclusive (no result: G9a inh)
CCN(c1cccc(C)c1)S(=O)(=O)c1nnc(NC(=O)c2ccccc2Cl)s1	none (no result: L3MBTL1 inh, Sfp inh)
COc1ccc(OC)c(/C=C/C(=O)Nc2ccc(C(=O)OCCC(C)C)cc2)c1	none (no result: L3MBTL1 inh, Sfp inh)
COc1ccc(C(C)NC(=O)CN(c2cc(OC)ccc2OC)S(=O)(=O)c2ccccc2)cc1 (stereo unspecified)	G9a inh inconclusive (no result: L3MBTL1 inh, Sfp inh)
CC1(CCc2ccccc2)NC(=S)N(c2ccc(Cl)cc2)N1 (stereo unspecified)	JMJD2A Tudor inh inconclusive, BAZ2B block 79µM, G9a inh 10µM
CC(C)C[C@H](NC(=O)[C@H](Cc1ccccc1)NC(=O)[C@@H]1CCCN1C(=O)[C@H](CC(=O)O)NC(=O)[C@@H]1CCC(=O)N1)C(=O)N[C@@H](CCCN=C(N)N)C(=O)N[C@@H](Cc1ccccc1)C(N)=O	none (no result: JMJD2A Tudor inh, L3MBTL1 inh, BAZ2B block, HP1b binding inh, G9a inh)
CC(C)c1ccc(NC(=O)CSc2ncccc2C(=O)Oc2cccc([N+](=O)[O-])c2)cc1	L3MBTL1 inh inconclusive, G9a inh 50.1µM
O=C(OCC(=O)N1CCC(Cc2ccccc2)CC1)c1ccccc1NCCO	none (no result: Sfp inh)
C=C(C)CSC1=C(C#N)C(c2ccccc2)CC(=O)N1 (stereo unspecified)	none (no result: L3MBTL1 inh, BAZ2B block, Sfp inh, G9a inh)
CCc1ccc(NC(=O)Cn2nc(C(F)(F)F)c3c2CCC3)cc1	none
CCS(=O)(=O)c1ncc(Cl)c(C(=O)Nc2ccccc2OC)n1	none (no result: G9a inh)
O=C(NNC(=O)c1cc(O)c(O)c(O)c1)NC1CCCCC1	JMJD2A Tudor inh 10µM, BAZ2B block 56µM, Sfp inh 10µM, G9a inh 1.6µM
CCN(CC)c1ccc(NC(=S)NCC2CCCO2)cc1 (stereo unspecified)	JMJD2A Tudor inh inconclusive, BAZ2B block 45µM, HP1b binding inh inconclusive, G9a inh inconclusive
CCOC(=O)C1=C(Cc2ccc(C)cc2)C(=O)c2ccccc2C1=O	BAZ2B block 22µM, Sfp inh 7.9µM, G9a inh 8.9µM (no result: JMJD2A Tudor inh, L3MBTL1 inh, HP1b binding inh)
Cn1c(=O)c(C(=O)CN2CCc3ccccc32)c(N)n(Cc2ccccc2)c1=O	JMJD2A Tudor inh 50.1µM, G9a inh 35.5µM
O=C(c1cccs1)N1CCCc2cc(NS(=O)(=O)c3ccc(F)cc3)ccc21	none (no result: L3MBTL1 inh, Sfp inh)
Cc1ccc(-n2nc3c(N4CCC(C(=O)NC5CCCCC5)CC4)nnc(C)c3c2C)cc1	none (no result: L3MBTL1 inh, Sfp inh)
COc1cccc(/C=N/NC(=O)c2cc(-c3ccccn3)nc3ccccc23)c1O	JMJD2A Tudor inh 56µM (no result: Sfp inh)
Cn1c(SCC(=O)N/N=C/C=C\c2ccco2)nc2ccccc21	JMJD2A Tudor inh 56µM, L3MBTL1 inh inconclusive, BAZ2B block inconclusive, HP1b binding inh inconclusive (no result: G9a inh)
Cc1ccc(C(=O)N/C(=C\c2cccs2)C(=O)N2CCN(C)CC2)cc1C	G9a inh 70.8µM (no result: L3MBTL1 inh)
COc1cccc(-c2nnc(SCc3ccc(C#N)cc3)n2Cc2ccco2)c1	JMJD2A Tudor inh inconclusive, Sfp inh inconclusive, G9a inh 35.5µM
Cc1cc(C)nc(NS(=O)(=O)c2ccc(NC(=O)Cn3c(=O)oc4ccccc43)cc2)n1	G9a inh 79µM (no result: L3MBTL1 inh)
CCCC(=O)Nc1ccc2c(c1)nc(CN1CCN(C(=O)OCC)CC1)n2C(C)C	none (no result: L3MBTL1 inh, Sfp inh)
O=C1NN=C(CSc2n[nH]c(=S)s2)CS1	JMJD2A Tudor inh 18µM, BAZ2B block 79µM, Sfp inh inconclusive, G9a inh 2.5µM
Cc1nn(Cc2ccc(F)cc2)c(C)c1NC(=O)c1cc(-c2ccco2)on1	G9a inh 56µM
O=C(c1ccc(Cl)cc1)[C@@H]1[C@@H]2C(=O)N(c3ccccc3)C(=O)[C@@H]2C2c3ccccc3C=NN21 (stereo partly specified)	G9a inh 20µM
CNC(=O)CN1C(=O)COc2ccc(S(=O)(=O)N3CCC(C)CC3)cc21	none (no result: L3MBTL1 inh, Sfp inh)
COc1ccc(N2CCN(C(=O)C3CCCN(S(=O)(=O)c4c(C)noc4C)C3)CC2)cc1 (stereo unspecified)	BAZ2B block inconclusive, G9a inh 32µM
Cc1c(-c2nc(-c3ccc4c(c3)OCO4)no2)nnn1-c1ccc(C(C)C)cc1	none (no result: L3MBTL1 inh, Sfp inh)
O=C(CCS(=O)(=O)c1ccccc1)N(CCCN1CCOCC1)c1nc2ccc(F)cc2s1	G9a inh 22µM (no result: Sfp inh)
O=C(CNC(=O)c1ccc(Br)o1)Nc1ncccc1O	JMJD2A Tudor inh inconclusive, L3MBTL1 inh inconclusive, BAZ2B block 79µM, G9a inh 28µM (no result: Sfp inh)
CC(=O)CCc1ccc(OCCCCN2CCC(Cc3ccccc3)CC2)cc1	JMJD2A Tudor inh 3.5µM, BAZ2B block 50µM, Sfp inh inconclusive, HP1b binding inh inconclusive, G9a inh 10µM
CC(=O)NC(=S)NNC(=O)C(c1ccccc1)c1ccccc1	JMJD2A Tudor inh inconclusive, G9a inh 11.2µM
